Only some compounds are listed: those with a hit (about 15% of all), similar ones and a draw of the others.
SARS PLpro yeast – SARS-CoV PLP inhibition in yeast; S. cerevisiae expressing SARS-CoV PLpro, growth rescue; Potency, µM (titrated, usually from 32.9 µM), for the others: at the highest dose activity, positive = growth rescue, usual class: activators; 330,000 tested, 0.19% active; AID 485353; calls by dose curve; note: potency is the fitted concentration of half-maximal effect; 0% is about no effect; nearly all actives have a fitted effect of over 55% in size
Pf growth 48h – inhibits P. falciparum growth in the first generation, 48 h; P. falciparum luciferase growth in erythrocytes, 48 h; Potency, µM (doses to about 28.7 µM), inactives show at the highest dose activity change, negative = inhibition, actives largely listed as inhibitors; 310,000 tested, 5.9% active; AID 504832; note: potency is the fitted concentration of half-maximal effect; % is set by controls: 0 for no effect and ±100 for the full control effect
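First compound was added to culture medium, then infected red cells at 0.1% parasitemia and 2% hematocrit (final). After incubation at 37 C under 5% CO2, luciferase detection reagent was dispensed and light output recorded.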
Sm TGR inh – S. mansoni TGR enzyme inhibition; purified TGR, DTNB reduction, TNB absorbance 405 nm; Potency, µM (doses to about 114 µM), for the others: top-dose activity change, negative = inhibition, hits mostly inhibitors; 360,000 tested, 3% active; note: potency is the fitted concentration of half-maximal effect; % is set by controls: 0 for no effect and ±100 for the full control effect; nearly all actives have a fitted effect of over 60% in size
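Kinetic colorimetric format: TGR-catalysed, NADPH-driven DTNB reduction monitored via TNB absorbance. Enzyme dispensed at 20 nM; compound exposure 15 min at room temperature before reaction start.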
HCMV antiviral – blocks human cytomegalovirus replication; HFF cells, HCMV-luciferase reporter, 72 h; active compounds read low; activity change, negative = inhibition, % at 57.5 µM; 410,000 tested, 4.5% active; AID 1259415; in the data active = activity change below about -60%; inconclusive = no clear call, values can overlap the other calls; inactive = above about -39%; note: % is set by controls: 0 for no effect and ±100 for the full control effect
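Two compound doses tested in HFFs infected with HCMV-luciferase, MOI 1 PFU/cell, 72 h at 37C. Lysate luminescence read with OneGlo; data normalized against buffer-only and 10uM Salinomycin inhibitor controls.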
Pf growth 96h – inhibits malaria parasite growth, 96 h; P. falciparum luciferase reporter growth, 96 h; Potency, µM (series often up to 28.7 µM), for inactives: top-dose activity change, negative = inhibition, hits mostly inhibitors; 320,000 tested, 6.9% active; note: potency is the fitted concentration of half-maximal effect; % is set by controls: 0 for no effect and ±100 for the full control effect
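Infected RBCs, 2% Hct / 0.05% parasitemia final; luciferase-reporter P. falciparum; cpd 96 h, 37 C, 5% CO2; luciferase detection reagent; luminescence.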
HCV inh – inhibitors of hepatitis C virus infection | Huh7.5.1 HCVcc-Cre infection, luciferase reporter, 44 h | Potency, µM (series often up to 41.8 µM), for inactives: at the highest dose activity change, negative = inhibition, most hits filed as inhibitors | 340,000 tested, 3.4% active | AID 651820; note: potency is the fitted concentration of half-maximal effect; % is set by controls: 0 for no effect and ±100 for the full control effect
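Infectious HCVcc-Cre (~0.5 moi) was added to cells just after compound, with cells seeded 4 h earlier at 1,000 per well. Luciferase activity after 44 h culture reported infection; substrate was incubated 15 min at room temperature before reading.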
* = called active by the depositor; ? = inconclusive; nt = no result given; [ ] = dose if it differs, or a comment. Unless noted, calls come from the whole dose curve; as a rule, active = well fitted curve in the direction sought with a large enough effect; inconclusive = small, poorly fitted or top-dose-only effect, or another doubt; inactive = no such curve, though single readings can be large; an effect the other way counts as inactive or inconclusive.

SMILES	SARS PLpro yeast	Pf growth 48h	Sm TGR inh	HCMV antiviral	Pf growth 96h	HCV inh
CC(C)[C@@H]1Cc2[nH]n(C)c(=O)c2[C@H](c2ccc(F)cc2)O1	nt	nt	nt	-18	nt	nt
COc1ccc(C)cc1NC(=O)CSc1nnc(COc2ccccc2)n1Cc1ccco1	-2%	?	?	43	10µM*	-27%
CC(O)CNC(=O)C(=O)Nc1c2c(nn1-c1ccc(Cl)cc1)CSC2 (stereo unspecified)	nt	nt	-24%	-1	nt	nt
COCCCNC(=O)CN(c1cc(OC)ccc1OC)S(=O)(=O)c1ccccc1	23%	?	3%	-5	4%	0%
CCN(CC)CCN(C)Cc1nc(C(c2ccccc2)c2ccccc2)no1	5%	?	3%	17	9.3µM*	-20%
Cc1ccc(-c2cc(C(=O)N/N=C/c3cccnc3)c3ccccc3n2)cc1C	nt	nt	nt	43	nt	-12%
Cc1ccc(NC(=S)Nc2cccc3cnccc23)cc1C	2%	?	?	-27	?	?
CC(C)CNc1c2c(nc3ccccc13)CCC2	15%	10µM*	19%	-68*	?	?
Cc1nc(N(C)Cc2ccccc2)c2nnn(Cc3ccccc3)c2n1	-27%	nt	-17%	0	149%	-6%
Nc1ccc2c(c1)C(=NO)c1cc([N+](=O)[O-])ccc1-2	nt	nt	nt	-85*	nt	?
Cn1c(=O)c2c(ncn2CC(=O)N/N=C/c2ccc(Br)s2)n(C)c1=O	32%	?	-13%	5	?	19%
CCSc1nnc2ccc(-c3ccco3)nn12	-2%	17%	35µM*	0	-33%	1%
CCCCOc1ccc(C(=O)N2CCN(CCc3ccncc3)CC2)cc1	nt	nt	-24%	9	nt	nt
COC(=O)C1(Cc2ccccc2)NC(c2ccc(F)cc2)C2C(=O)N(C)C(=O)C21 (stereo unspecified)	5%	-37%	9%	58	34%	26%
COCC1CCCN(Cc2cn(-c3ccccc3)nc2-c2ccc3c(c2)OCO3)C1 (stereo unspecified)	0%	9.3µM*	17%	-20	?	3%
Cc1cc(NC(=O)CN2C(=O)NC(c3ccccc3)(c3ccc(C)c(C)c3)C2=O)no1 (stereo unspecified)	0%	?	-10%	-12	4.1µM*	?
Cc1nc2sc(C(c3ccccc3)N3CC(C)OC(C)C3)c(O)n2n1 (stereo unspecified)	6%	58%	5%	43	?	20%
CC(=O)C(C)n1c(CN(C)Cc2ccccc2)nc2c1c(=O)n(C)c(=O)n2C (stereo unspecified)	-1%	-12%	2%	-1	-27%	?
CC1(C)O[C@@H]2C[C@H]3[C@@H]4C[C@H](F)C5=CC(=O)C=C[C@]5(C)[C@@]4(F)[C@@H](O)C[C@]3(C)[C@]2(C(=O)CO)O1	2%	?	1%	76	?	-2%[8.37 µM]
COc1ccc(-c2cn[nH]c2-c2ccc(OCC(=O)NN)cc2O)cc1	1%	?	0%	?	?	-3%
O=C1N=C(N2CCN(Cc3ccccc3)CC2)S/C1=C/c1cccs1	-1%	?	0%	41	?	1%
COc1cccc(C(=O)Nc2ccc(C(=O)c3ccccc3)cc2)c1	-7%	3%	4%	?	?	10µM*
COCCNc1nc(CSc2ccccc2)nc2sc(C)c(C)c12	-19%	?	1%	-70*	?	25µM*
O=C(Nc1nc2c(s1)CCCC2)c1cccc(S(=O)(=O)N2CCCc3ccccc32)c1	6%	9.3µM*	1%	?	?	?
CC(C)Cc1cc(C(=O)N2CCN(C(c3ccccc3)c3ccccc3)CC2)no1	-19%	nt	-7%	-6	-1%	0%
SMILES	SARS PLpro yeast	Pf growth 48h	Sm TGR inh	HCMV antiviral	Pf growth 96h	HCV inh
NS(=O)(=O)c1ccc(NS(=O)(=O)c2ccc(NC(=S)Nc3ccccc3)cc2)cc1	-10%	10%	?	-22	29%	10%
CC(=O)c1ccc(NC(=O)C(C)OC(=O)c2cccc(-n3cnnn3)c2)cc1 (stereo unspecified)	4%	0%	-8%	-22	24%	-17%
CC1CCCCN1S(=O)(=O)c1ccc(C(=O)Nc2nnc(C3=COCCO3)o2)cc1 (stereo unspecified)	0%	-8%	0%	-30	?	-11%
CCOC(=O)[C@H]1[C@H]2COc3ccc(Br)cc3[C@@H]2N2C(=O)CN(Cc3ccc(F)cc3)C(=O)[C@@]12C	-13%	13µM*	-3%	-3	?	-27%
O=C(Nc1ccc(S(=O)(=O)N2CCCCC2)cc1)C1CC(=O)N(c2ccccc2)C1 (stereo unspecified)	3%	-23%	4%	-10	?	-6%
Cc1cccc(NC(=O)Cn2nnc3ccccc32)c1	0%	57%	-1%	20	?	17%
CCCn1c2ccccc2c2nnc(SCCN3CCOCC3)nc21	4%	?	3%	24	0%	?
CCN1CCN(CCNC(=O)c2ccc(/C=C3/Sc4ccccc4N(Cc4cccc(Cl)c4)C3=O)cc2)CC1	3%	?	6%	-103*	?	11µM*
Cc1ccc2nc(-c3ccc(F)cc3)c(NC(C)(C)CC(C)(C)C)n2c1	nt	nt	-10%	0	nt	nt
CCn1c(SCC(=O)Nc2sc3c(c2C#N)CCCC3)nnc1-c1ccco1	0%	28%	?	2	nt	?
N#CCC(=O)Nc1ccc(C(=O)Nc2cccc(S(=O)(=O)N3CCCC3)c2)cc1	nt	nt	nt	4	nt	nt
Cc1ccc2sc(N(CCCN(C)C)C(=O)c3ccc(S(=O)(=O)N4CCOCC4)cc3)nc2c1C	-2%	13µM*	4%	-35	?	?
OCc1ccc(-c2cccc3nccn23)cc1	nt	nt	nt	13	nt	nt
COc1ccc(-n2c(SCC(=O)O)nc3sc4c(c3c2=O)CCC4)cc1	0%	-4%	nt	-17	?	3%
Cc1cc(Sc2nc(N)ncc2[N+](=O)[O-])ncn1	-3%	31%	2.2µM*	-99*	-12%	?
CCc1ccccc1NC(=O)Nc1cccn(Cc2ccccc2F)c1=O	1%	?	-3%	-12	-16%	11µM*
COc1cccc(CNC(=O)CC(c2ccc(C)cc2)N2Cc3ccccc3C2=O)c1 (stereo unspecified)	nt	nt	0%	22	nt	nt
O=C(Nc1ccc2c3c(cccc13)CC2)c1ccccc1	nt	nt	nt	-3	nt	nt
COc1ccc(C(=O)N2CCN(c3nc4c(OC)cccc4s3)CC2)cc1OC	nt	nt	-2%	-84*	nt	nt
CC(C)(C)c1ccc(NC(=O)COc2ccc(-n3ccnc3)cc2)cc1	-16%	?	2%	-86*	nt	5µM*

Screens (PubChem)
